# Source: PubChem BioAssay (Small Molecule Screening Facility, UW Madison)
# Only a selection was taken, and hits are over-represented in it overall.
# RMI-FANCM inh = blocks RMI1/RMI2 complex binding to FANCM MM2 peptide; Fluorescence polarization, RMI core complex with F-MM2 peptide; stronger effect = lower value; FP signal (polarization) at 33 µM; hit rate 0.58% among 70,000; AID 1159607; in the data active means FP signal below about 40
# * marks the source's active call; other numbers are inactive results; ! = repeats disagree.
SMILES,RMI-FANCM inh
COc1ccc(CCNC(=O)C2CCCO2)cc1OC (stereo not drawn),54
COc1ccc(S(=O)(=O)NCCOc2cc(C)cc(C)c2)c(OC)c1,62
C(/C=C/c1ccco1)=N/Nc1nnc(-c2ccccc2)c(-c2ccccc2)n1,21*
c1ccc(Oc2cccc(Oc3ccccc3)c2)cc1,58
Cc1cc(C)nc(SCc2nnc(SC/C=C/c3ccccc3)n2C)n1,57
Cc1nc(-n2nc(-c3ccco3)cc2NC(=O)c2ccco2)[nH]c(=O)c1C,46
COc1ccc(OC)c(COCC(O)Cn2cnc3ccccc32)c1 (stereo not drawn),70
Cc1cc(C(=O)N2CCN(C3c4ccccc4-c4ccccc43)CC2)c(C)o1,47
COc1ccc(N2CCN(C(=O)C(=O)NC3CC3)CC2)cc1,54
Cc1ccc(C(=O)CSc2nnc3c(n2)[nH]c2ccccc23)cc1,2*
CCCNC(=O)c1ccc2c(=O)n(-c3cc(C)cc(C)c3)c(SCC#N)nc2c1,117
CS(=O)(=O)c1cccc(-c2nnc(NC(=O)CN3C(=O)c4ccccc4C3=O)o2)c1,59
CSc1ccc(Oc2ccc(N)cn2)cc1,56
O=C(c1cccs1)N1CCc2ccc(NS(=O)(=O)c3cccc(Cl)c3)cc2C1,71
O=C(Nc1nc(-c2ccc(I)cc2)cs1)c1c(F)cccc1F,58
O=[N+]([O-])c1cc(C(F)(F)F)cc([N+](=O)[O-])c1NCc1cccs1,54
O=C(NCCOc1ccc2nnc(-c3cccc(F)c3)n2n1)C1CC1,69
COc1cccc(-c2cc(=O)[nH]c(SCc3nc(-c4ccc(SC)cc4)no3)n2)c1,65
Cn1nccc1C(=O)Nc1nnc(-c2ccc3c(c2)OCCO3)o1,68
Cc1cccc2c1Oc1nc(-c3ccccc3)nc(SCC(=O)Nc3ccc4c(c3)OCCO4)c1C2,87
CC(C)CCn1c(SCc2nc(-c3ccccn3)no2)nc2ccsc2c1=O,71
COc1ccc(/C=C/C(=O)c2ccc(O)cc2)cc1OC,108
O=[N+]([O-])c1cccc(-c2nnc3c4cnn(-c5ccc(F)cc5)c4ncn23)c1,64
O=C(Nc1cccc2c1CCCC2)c1cnc2n(c1=O)CCS2,64
Cc1ccc2nc(C(F)(F)F)cc(N3CCC(n4cccc4)CC3)c2c1,54
SMILES,RMI-FANCM inh
COc1ccc(SCCCC(=O)O)cc1,70
COc1cccc2sc(Nc3nc4c(F)cc(F)cc4s3)nc12,28*
O=C(CSc1ncnc2[nH]ncc12)Nc1nc(-c2ccco2)c(-c2ccco2)s1,-3*
N#C/C(=C\c1ccc(O)c(O)c1)C(=O)c1ccc(O)c(O)c1,93
O=C(O)Cc1csc(Nc2cccc(C(F)(F)F)c2)n1,68
CC(C)N1CCc2c(sc(NC(=O)CCS(=O)(=O)c3ccc(Cl)cc3)c2C(N)=O)C1,55
CCOC(=O)N1CCC(NC(=O)C2CCN(C(=O)c3n[nH]c4ccccc34)CC2)CC1,55
Cc1ccc(S(=O)(=O)NC(=O)NCCNc2ncnc3scc(-c4ccccc4)c23)cc1,46
CCN(CC)CCCN1C(=O)C(O)=C(C(=O)c2ccc(C)o2)C1c1ccccn1 (stereo not drawn),62
Cc1nc2ccc(NC(=O)Nc3ccc4c(c3)OCO4)cc2c(=O)n1-c1ccc(Cl)cc1,28*
O=c1c2scc(-c3ccccc3)c2ncn1Cc1cccc(Cl)c1,63
Cc1nc(-n2nc(-c3ccco3)cc2NC(=O)c2ccc(Br)o2)[nH]c(=O)c1C,39*
O=C(CCc1csc2nc(-c3ccccc3)cn12)NCCCc1ccccc1,67
COc1nn(C)cc1C(=O)Nc1ccc(C(F)(F)F)cc1,57
O=C(Nc1nc(-c2cc(Cl)sc2Cl)cs1)c1cccs1,61
CCOC(=O)C(O)(NC(=O)CC#N)C(F)(F)F (stereo not drawn),60
COc1ccc2nc(-c3ccc(Cl)c(NC(=O)c4ccccc4C)c3)cn2n1,33*
CN1c2ccccc2C(=O)/C(=N/Nc2ccccc2Cl)S1(=O)=O,-6*
O=C(Nc1ccc2oc(=O)ccc2c1)c1ccc(F)cc1,63
CCOC(=O)COc1ccccc1C1CC(c2cccs2)=NN1C(=O)c1ccco1 (stereo not drawn),59
O=C(NCc1ccc2[nH]c3c(c2c1)CCCC3)C(=O)c1cn(CC(=O)N2CCCC2)c2ccccc12,60
O=C(c1cccs1)N1CCC2(CC1)NC(=O)N(Cc1ccc(F)cc1)C2=O,61
CCS(=O)(=O)N1CCc2ccc(NC(=O)c3ccc4c(c3)OCO4)cc2C1,64
CCN1CCc2c(sc(NC(=O)CCS(=O)(=O)c3ccc(C)cc3)c2C(N)=O)C1,34*
O=C1CSC(=Nc2cccc(F)c2)N1Cc1ccc2c(c1)OCO2,53
SMILES,RMI-FANCM inh
BrCC1CN2CCSC2=N1 (stereo not drawn),59
O=C(/C=C/c1ccco1)c1c(-c2ccccc2)c2cc(Cl)ccc2[nH]c1=O,0*
CCOC(=O)c1c(C)oc2c1c(C=NC1CC(C)(C)NC(C)(C)C1)c(O)c1ccccc12,8*
COc1ccccc1-c1nnc(C2CCN(C(C)=O)CC2)s1,62
N=C(N)c1ccc(N)cc1,55
O=C1NC(=Nc2ccc(Cl)cc2)SC1Cc1cccc([N+](=O)[O-])c1 (stereo not drawn),62
O=S(=O)(NCc1ccco1)N1CCCCC1,63
COc1ccc(-c2nc(SC(CC(=O)NCCN3CCOCC3)c3ccc(OC)cc3)n[nH]2)cc1 (stereo not drawn),22*
CCOc1ccc(N2C(=O)S/C(=C\C=C\c3ccco3)C2=O)cc1,54
CC(=O)Nc1cccc(C2=CC(c3cccc(Br)c3)n3ncnc3N2)c1 (stereo not drawn),5*
COc1ccc(C)cc1S(=O)(=O)N1CCN(c2ccc(-c3ccncc3)nn2)CC1,67
CC(C)N1CCc2c(sc(NC(=O)Cc3ccc(F)cc3)c2-c2nc3ccccc3s2)C1,500
COCCN1CCCc2ccc(NS(=O)(=O)c3ccccc3Cl)cc21,62
COc1ccc(-c2c(C#N)c(N)nc3c2CN(C)CC3)c(OC)c1OC,-4*
Cn1/c(=N/N=C2CCCCC2)sc2ccccc21,55
Cc1onc(-c2ccccc2)c1C(=O)NCCNC(=O)c1c(-c2ccccc2)noc1C,-22*
CSCCn1c(=NC(=O)c2ccnn2C)sc2cc(F)ccc21,70
CC(=O)Nc1cccc(NC(=O)C(=O)NC2CCCC2)c1,56
O=C(Nc1nc(-c2ccc3c(c2)OCCO3)cs1)c1ccc2ncsc2c1,68
Fc1ccc(CSc2nccn3nc(-c4cccs4)cc23)c(Cl)c1,82
Fc1ccc2ncc(-c3ccc(Br)s3)nc2c1,9*
O=C(/C=C/c1ccc(Br)o1)/C=C/c1ccc(Br)o1,62
CCOC(=O)c1sc(NC(=O)c2cc(=O)c3ccccc3o2)cc1C,62
CC(=O)c1sc(NC(=O)Cc2cccs2)nc1C,72
CCNc1nc(SCc2ccc([N+](=O)[O-])cc2)nc2sc3c(c12)CCN(C)C3,-31*
SMILES,RMI-FANCM inh
Cc1cc(NC(=O)C(=O)NCC2(c3cccs3)CCCC2)c2ccccc2n1,73
CCCCC(=O)Nc1sc2c(c1C(N)=O)CCN(C(C)=O)C2,69
CCOc1ccc(NC(=O)c2nnn(-c3ccccc3F)c2C)cc1,65
COc1ccc(CCN=C(N)N)cc1OC,63
C=C(C)[C@@H]1CC[C@]2(CO)CC[C@]3(C)[C@H](CCC4[C@@]5(C)CC[C@H](O)C(C)(C)C5CC[C@]43C)C12 (stereo partly drawn),51
CSC(=NC(C)(C)C)N/N=C\c1cc(Cl)cc(Cl)c1O,70
